Screening data (PubChem)
TWEAK-Fn14 inh – blocks TWEAK-Fn14 interaction in a reporter cell assay; 2% of 360,000 active; TWEAK-stimulated Fn14 reporter cells, luciferase luminescence, 8 h; AID 1159606; inhibition, % at 10 µM; in the data active = inhibition above about 50%
TROY signal inh – blocks TROY-dependent signaling in reporter cells; Q293 LMP1-TROYcd NF-kB luciferase reporter, 4 h; 0.98% of 360,000 active; inhibition, % at 10 µM; AID 1347056;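 active = compounds whose plate-normalised and pattern-corrected inhibition of the luciferase reporter signal at the single screening dose is 50% or more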
HSF1 activator – increases HSF-1 driven luciferase reporter signal. NIH3T3-HGL HSF-1 luciferase reporter, MG132, 8 h; 100% = twice DMSO control signal. 1.7% of 300,000 active. activation, % at 9 µM;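 active = mean replicate activation of at least 50% with a set share of replicates each reaching 50%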
HSF1 inhib – HSF1 inhibition | AID 2098 | NIH3T3-HGL HSE-luciferase, MG132-induced, luminescence 8 h; active compounds read low | 0.77% of 300,000 active | activity change, negative = inhibition, % at 7.5 µM (by protocol);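 active = more than half of replicate wells show activity change below -50%, luminescence cut by over half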;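 also: luciferase reports HSF-1 transcriptional activity via heat shock element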
EBV LMP1 NFkB – Epstein-Barr LMP1 NF-kappaB reporter inhibition; LMP1-induced NF-kappaB luciferase reporter cells, luminescence; 0.69% of 350,000 active; AID 504558; inhibition, % at 12.5 µM; in the data active = inhibition above about 41%
HSP90 inh – inhibitors of HSP90 luciferase refolding in rabbit reticulocyte lysate | luciferase refolding luminescence, 3 h | inhibition, % at 5.6 µM | 0.91% of 290,000 active | AID 1789;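 active = inhibition above the screen-wide mean plus 3 SD, computed separately per campaign, cut at about 16% in these data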;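 also: inhibitors lower the luminescence because luciferase stays unfolded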
Hits are given with their value; . = inactive; ? = inconclusive; / = no result given. Only some compounds are listed: those with a hit (about 4.7% of all), similar ones and a draw of the others.

SMILES | TWEAK-Fn14 inh | TROY signal inh | HSF1 activator | HSF1 inhib | EBV LMP1 NFkB | HSP90 inh
Cc1ccccc1-c1cnc(C(O)c2cccc(C)c2C)[nH]1 (stereo not given) | . | . | / | / | / | /
CS(=O)(=O)Nc1cccc(C2=NN(C(=O)c3ccccc3)C(c3cccs3)C2)c1 (stereo not given) | . | . | . | . | . | .
CCCn1c(NC(=O)c2cccc(S(=O)(=O)N3CCCC3)c2)nc2ccccc21 | . | . | . | -54 | . | .
COc1cc(SC)ccc1C(=O)Nc1nccs1 | 63.3 | . | 56.8 | . | . | .
O=C(NCC(F)(F)F)c1[nH]c(C(F)(F)F)nc1-c1ccccc1 | . | . | / | / | / | /
Cc1nc(Nc2ccc3c(c2)OCCO3)c2oc3ccccc3c2n1 | . | . | . | . | . | .
CCN(Cc1ccccc1)C(=O)C1CCN(CC2CC=CCC2)CC1 (stereo not given) | . | . | . | . | . | .
CCCN(C)C1CN(Cc2cn(Cc3cc(C)cc(C)c3)nn2)S(=O)(=O)C1 (stereo not given) | . | . | / | / | / | /
COc1ccc(Nc2ccc3c(c2)=NC2(CCCCC2)[N+]=3[O-])cc1 | . | . | 79 | . | ? | .
COCCN(C(=O)CNC(=O)c1ccco1)C(C(=O)NC1CCCC1)c1cccc(OC)c1 (stereo not given) | . | . | . | . | . | .
CCC(=O)NC(=S)Nc1ccc(NC(=O)c2cccnc2)cc1 | 72.2 | . | . | . | . | .
O=C(COC(=O)COc1ccccc1)NCc1ccccc1 | . | . | . | . | . | .
CN(c1ccccc1)S(=O)(=O)c1ccc(NC(=O)c2nc(S(C)(=O)=O)ncc2Cl)cc1 | 93.2 | 71.0 | . | . | . | .
COc1ccc(NC(=O)NCCN2CCc3ccccc3C2)cc1 | . | . | . | . | 82 | .
COc1cc(CC(NC(C)=O)C(=O)NC2CCN(C(=O)c3ccc(C)cc3)CC2)cc(OC)c1 (stereo not given) | . | . | . | . | . | .
CCCc1ccc(C(C)NC(=S)NCc2ccc(F)cc2)cc1 (stereo not given) | . | 56.2 | . | . | . | .
O=C(COC(=O)c1ccc(S(=O)(=O)NCc2ccco2)cc1)Nc1ccccc1OC(F)F | . | . | 103 | . | . | .
COc1ccc(-c2nn(-c3ccccc3)cc2C(=O)NC(=S)NNC(=O)c2ccncc2)cc1 | 60.2 | . | / | / | . | .
Cc1ccc(Sc2c([N+](=O)[O-])c(=O)n(C)c3ccccc23)cc1 | . | 68 | . | . | . | .
Cc1c(C(=O)Nc2ccccn2)oc2ccccc12 | . | . | . | . | . | .
C[C@@H]1O[C@@H]1P(=O)(O)O | . | . | / | / | 75 | /
CC(=O)N1CCc2c(sc(NC(=O)c3ccc(S(=O)(=O)N(C)CC4CCCO4)cc3)c2C(N)=O)C1 (stereo not given) | . | . | / | / | . | /
CC(C)(C)c1ccc(S(=O)(=O)NC(=O)C2(C)CCN2C(=O)CC2CCCCC2)cc1 (stereo not given) | . | . | / | / | / | /
Cc1ccc(S(=O)(=O)N(C)C[C@H]2Oc3ncc(-c4ccccc4)cc3C(=O)N([C@@H](C)CO)C[C@@H]2C)cc1 | . | . | / | / | . | /
COCCNC(=O)C1CCCN(Cc2ccccc2-c2ccccc2)CC1 (stereo not given) | . | . | / | / | / | /
SMILES | TWEAK-Fn14 inh | TROY signal inh | HSF1 activator | HSF1 inhib | EBV LMP1 NFkB | HSP90 inh
Cc1ccc(C2C3=C(CC(C)(C)CC3=O)NC3=C2C(=O)CC(C)(C)C3)o1 | 84 | / | . | . | . | .
CCN(CCCNC(=O)C1CCC(=O)N1Cc1ccccc1Cl)c1cccc(C)c1 (stereo not given) | . | . | 77.3 | . | . | .
O=C(CCS(=O)(=O)c1ccc(Br)cc1)NCc1ccco1 | . | . | . | . | . | .
COC(=O)c1ccccc1NC(=O)CSc1nc(Nc2ccccc2)nc(N2CCOCC2)n1 | . | . | 77 | . | . | .
CCn1c(-c2ccsc2)nc2c1c(=O)[nH]c(=O)n2Cc1ccccc1 | . | . | 56 | . | . | .
CC(C)(CNC(=O)c1ccc(NS(=O)(=O)c2ccc(Br)cc2)cc1)N1CCOCC1 | . | . | . | . | . | /
O=C(CN1C(=O)C(c2ccccc2)Oc2cccnc21)NCc1ccccc1F (stereo not given) | . | . | . | . | 57 | .
O=C(CCc1nnc(CCCCc2ccccc2)o1)NCCN1CCCCC1=O | . | . | 57.9 | . | . | .
CCCCCCC(=O)N(O)C1CC(=O)N(c2ccc(F)cc2)C1=O (stereo not given) | . | . | . | . | . | .
